# Experimental data reported in PubChem BioAssay (NCI).
# About 83,000 compounds went through this panel and 20% of them were active in at least one assay; those are over-represented in the sample as a whole.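 Activity criterion: percent growth below 10, measured after cells in 96-well plates were exposed to a single compound concentration for 48 hours.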 A number with no mark means an inactive call. The source made the active and inactive calls.
# Tested on: NCI/ADR-RES ovarian
# Experiment: NCI-60 one-dose screen, 48 h (100 = growth as untreated, 0 = no growth, -100 = all killed)
# Settings: 10 µM unless noted
# Description: Growth inhibition of the NCI/ADR-RES human […] tumor cell line is measured as a screen for anti-cancer activity. Cells are grown in 96 well plates and exposed to the test compound for 48 hours. Compounds are tested at a single concentration, which is 10^-5 M for most compounds. The reported endpoint is percent growth (GI% or GIPRCNT), where numbers from 0 - 100% represent growth inhibition, and numbers from -100% - 0 represent cell death. For example, a value of 40 represents 60% growth inhibition. A value of 0 means no net growth occurred over the course of the experiment. A value of -40 indicates 40% of cells at the beginning of the experiment died by the end of the experiment. A value of -100 means all cells are dead at the end of the experiment.
# NCI-60 Human Tumor Cell Lines Screen was performed using the standard one-dose NCI protocol, which is described in more detail at https://dtp.cancer.gov/discovery_development/nci-60/default.htm.
# Compounds with GIPRCNT values below 10 were considered active. Activity score was based on GIPRCNT using the following formula: […]
# Score is 0 for GIPRCNT values of 100 or above, 50 for GIPRCNT values of 0, and 100 for GIPRCNT values of -100.
row,Structure (SMILES),growth
1,CC1=CC(c2ccco2)=C2C(N)=NNC2N1 (stereo not given),98.9%
2,Cc1nc2c(=O)nc3s/c(=C\c4ccco4)c(=O)n3c2nc1C,93.5%
3,COc1cccc(NCc2nnc(Nc3ccc(Cl)cc3)c3ccccc23)c1,-5.42% (active)
4,CC1CCN(C(=O)CCCl)c2ccccc21 (stereo not given),98%
5,O=S(=O)(NCCCNc1nccc(-c2c(-c3cccc(F)c3)nc3occn23)n1)c1ccc(F)cc1,42.4%
6,CC1=C(C(=O)Nc2nc(-c3ccc(Cl)cc3)cs2)[C@H](c2ccc(O)cc2)NC(=O)N1,101%
7,CCOC(=O)c1c(C)nc2c(c1N)CC(=O)N2Cc1ccc(OC)cc1,34.4%
8,O=C1/C(=C\c2ccccn2)c2ccccc2N1c1c(Cl)cccc1Cl,-26.7% (active)
9,O=C(O)COc1ccc(Cl)c(Cl)c1,106%
10,O=C(Nc1ccc(Cl)cc1)Oc1c(Cl)c(Cl)c(Cl)c(Cl)c1Cl,94%
11,Cn1c2c(c3ccc(Cl)c(Cl)c31)C(C#N)C(C)(C)NC2=O (stereo not given),81.6%
12,COc1ccc2[nH]cc(-c3nc(-c4c[nH]c5c(Cl)nccc45)cs3)c2c1,20.7%
13,C=CC(=O)Nc1ccc(Oc2nccc(Nc3nnc(-c4ccc(C)cc4)s3)n2)cc1,59.1%
14,Nn1c(=O)c(=O)[nH]c2c(cnn2-c2ccccc2)c1=O,106%
15,Cn1cc(-c2nn3cc(-c4cccs4)nc3s2)c2cc(F)ccc21,21.1%
16,COc1ccc(C(=O)c2cc3c(N)c(C(=O)Nc4ccccc4)sc3nc2C)cc1,14.8%
17,Oc1c(CN2CCC(N3CCCCC3)CC2)cc(Cc2cc(CN3CCC(N4CCCCC4)CC3)c(O)c3ncccc23)c2cccnc12,48.4%
18,C=CCn1c(SCC(=O)Nc2ccc(/C(C)=N/O)cc2)nnc1-c1cc(-c2ccc(S(N)(=O)=O)cc2)nc2ccccc12,99%
19,O=C1/C(=C/c2ccccn2)NC(=S)N1c1ccccc1Cl,50.8%
20,CCN1C(=O)N(CC)C2Nn3c(s/c(=C\c4ccccc4Br)c3=O)=NC21 (stereo not given),5.54% (active)

row,Structure (SMILES),growth
1,Cc1ccc(/C=C(\C#N)n2nnc3cc(F)c(F)cc32)cc1,12.9%
2,O=C(/C=C/C12c3ccccc3C(c3ccccc31)C1C(=O)NC(=O)C12)c1ccc(Br)cc1 (stereo not given),45.1%
3,Nc1ccc(-c2csc(-n3[nH]c(=O)ccc3=O)n2)cc1,94.4%
4,CC1(C)CC[C@]23CC[C@]4(C)[C@H](CC[C@@H]5[C@@]6(C)C/C(=C/c7ccncc7)C(=O)C(C)(C)[C@@H]6CC[C@]54C)[C@H]2[C@H]1OC3,97.8%
5,O=C(Cc1ccc(NC(=O)c2cccc(Cl)c2)cc1)NCc1ccccc1,50.5%
6,C/C=C(\C)C(=O)N[C@H]1C(O)C[C@]2(C)C3CC[C@@]4(C)C(CC[C@@H]4C(C)N(C)C)C3CCC2C1O (stereo not given in full),81.3%
7,CNC1=CC(=O)c2c(C(=O)OC)c(C)[n+]([O-])c(C)c2C1=O,70.6%
8,COc1ccc(C#Cc2ccc(=O)oc2-c2cc(OC)c(OC)c(OC)c2)cc1O,19.6%
9,CNC(=O)c1cc(Oc2ccc3c(c2)sc2nc(-c4ccc(OC)cc4)cn23)ccn1,71.3%
10,O=C(Nc1ccccc1N1CCCC1=O)c1oc2ccc(F)cc2c1-c1cnn(-c2ccccc2)c1,40.4% [50 µM]
11,CCOc1cccc(/C=N/NC(=O)c2cccc(Nc3ccnc(C(F)(F)F)c3)c2)c1O,37.6%
12,Nc1nc(N)c2c(n1)NC(c1ccc(Cl)cc1)C1CCc3ccccc3C1=N2 (stereo not given),52.5%
13,Fc1cc(Nc2ccc3c(OCCCN4CCOCC4)cccc3n2)ccc1Cl,48.5%
14,Cc1nn(-c2ccccc2)c(N)c1N=C1NC(=O)/C(=C/c2ccc(Br)cc2)S1,77.7%
15,CCN(CC)CCCN1C(=O)c2c(c(C)c3c(oc4ccc(OC)cc43)c2C)C1=O,95.7%
16,CN(Cc1cc(Br)cc(Br)c1O)Cc1cc(Br)cc(Br)c1O,9.38% (active)
17,C=C(C)[C@@H]1CC[C@]2(C(N)=O)CC[C@]3(C)[C@H](CC[C@@H]4[C@@]5(C)CC[C@H](OCCC#N)C(C)(C)[C@@H]5CC[C@]43C)[C@@H]12,89%
18,CCOC(=O)c1nn(CC(O)c2ccccc2)c(NC(=O)Nc2cccc(F)c2)c1C (stereo not given),106%
19,CO[C@H]1CC(=O)n2c3ccccc3c3c4c(c5c6ccccc6n1c5c32)C(=O)NC4=O,36.2%
20,CCOC(=O)C(Cc1ccc(OC)cc1)C(=O)OCC,17.9%
